This is a sample that favours compounds with a hit; in the whole collection about 19% have one here.
HT1080 IDH1KD tx: toxicity to HT-1080 IDH1 knockdown cells (counter line); HT-1080 IDH1 knockdown viability, ATP luminescence, 48 h; Potency, µM (doses to about 46.1 µM), actives largely listed as cytotoxic; 360,000 tested, 2% active; AID 686971
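IDH1KD HT-1080 cells, 750/well, RPMI + 5% FBS; compound pinned after 2 h settling; 48 h, 37 °C; CellTiter-Glo luminescence; % activity normalised to DMSO and no-cell wells; curves fitted, classed by r2 and efficacy.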
TDP1 cell noCPT: qHTS for Inhibitors of human tyrosyl-DNA phosphodiesterase 1 (TDP1): qHTS in cells in absence of CPT; DT40 Tdp1-/- hTDP1 cells, no CPT, ATP luminescence, 48 h; Potency, µM (doses to about 46.2 µM), actives largely listed as inhibitors; 420,000 tested, 15% active; AID 686978, 2013; also: nearly all actives have a fitted effect of over 55% in size
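Seeded 400 DT40-hTDP1 cells/well (vehicle DMSO, no 20 nM CPT); pinned compounds; ≥48 hr at 37 °C; CellTiter-Glo luminescence as viability measure.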
DT40 TDP1 CPT: growth inhibition of DT40 Tdp1-/-;hTDP1 cells with camptothecin (screen for TDP1 inhibitors). 420,000 tested, 12% active. Potency, µM (series often up to 46.2 µM), most hits filed as inhibitors. chicken DT40 Tdp1-/-;hTDP1 cells + 20 nM CPT, ATP luminescence, 48 h; also: nearly all actives have a fitted effect of over 55% in size
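Chicken DT40 Tdp1-/- cells complemented with human TDP1, 400 cells/well, exposed to compounds plus 20 nM camptothecin for at least 48 h at 37 C; viability read as ATP content by CellTiter-Glo luminescence.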
HT1080NT lethal: kills 2HG-producing HT-1080-NT fibrosarcoma cells. HT-1080-NT fibrosarcoma viability, CellTiter-Glo ATP luminescence, 48 h. Potency, µM (series often up to 46.1 µM), most hits filed as cytotoxic. 360,000 tested, 1.6% active. AID 686970;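 also: NT is the 2HG producing partner of a matched IDH1 knockdown line; nearly all actives have a fitted effect of over 55% in size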
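Luminescent CellTiter-Glo readout after 48 hours of compound exposure at 37 degrees C defined viability of HT-1080-NT cells. Activity was normalized to DMSO wells and cell-free media wells; concentration-response curves were fitted and assigned curve classes.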
IL-1B inflam inh: inhibitors of inflammasome signaling (IL-1 beta secretion); AID 743279; activity change, % at 57.5 µM; 360,000 tested, 4.7% active; THP-1 LPS/ATP IL-1B secretion, AlphaLISA, 16 h; hits give low values; in the data active = activity change below about -50%; inconclusive = mostly about -30% to -49%
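Secreted IL-1B measured by AlphaLISA bead assay after 16 h compound exposure of THP-1 cells; compounds (final up to 57.5 uM) added 1 h before LPS (250 ng/mL) and ATP (1.25 mM) stimulation; lower signal means less secretion.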
A number is an active result; . = inactive; ? = inconclusive; / = no result shown; [ ] = dose if it differs, or a comment. Unless noted, calls follow the shape of the dose curve; as a rule, active = well fitted curve in the direction sought with a large enough effect; inconclusive = small, poorly fitted or top-dose-only effect, or another doubt; inactive = no such curve, though single readings can be large; an effect the other way counts as inactive or inconclusive.

SMILES	HT1080 IDH1KD tx	TDP1 cell noCPT	DT40 TDP1 CPT	HT1080NT lethal	IL-1B inflam inh
O=C(NCCc1ccc(Cl)cc1)c1nc(-c2cccc(F)c2)n2c1CCCCC2	/	9.2µM	18.4µM	/	/
Cc1ccc(N2CC(C(=O)Nc3c4c(nn3C(C)(C)C)CS(=O)(=O)C4)CC2=O)cc1 (stereo not given)	.	.	.	.	.
COc1ccc(-c2cnnn2-c2ccc(NC(=O)c3ccc(S(=O)(=O)N4CCCCC4)cc3)cc2)cc1	.	?	?	.	.
Cc1cc(C)cc(OC(=O)c2cc(-c3ccc(Cl)cc3)on2)c1	/	.	.	/	/
COC(=O)c1ccc2c(=O)n(-c3ccccc3F)c(=S)[nH]c2c1	.	.	.	.	.
CC(C)CN1C(=O)C(=O)N(CC(=O)N2CCN(c3ccccc3)CC2)C1=O	.	.	.	.	.
O=C(Cn1c(=O)c2ccccc2n2nncc12)Nc1cccc(F)c1	/	?	.	/	/
O=C1NC(Cc2ccccc2)c2nc3ccc(F)cc3c(=O)n2-c2cc3ccccc3cc21 (stereo not given)	5.8µM	5.2µM	5.2µM	5.8µM	.
CN(CCOc1ccccc1)CC(=O)Nc1cccc(Br)c1	.	?	.	.	.
COCCNC(=O)c1c(NC(=O)c2cc(=O)c3cc(C)cc(C)c3o2)sc2c1CCCC2	/	.	.	/	/
COc1ccc(CCC(=O)Nc2ccc(OC)c(S(=O)(=O)N3CCCCC3)c2)cc1OC	.	?	21µM	.	.
CCOC(=O)C1=CCN(S(=O)(=O)c2ccccc2C)C1c1cccc(F)c1 (stereo not given)	.	16µM	?	.	.
O=C(Nc1ccccc1)c1ccc(=O)n(Cc2ccc(F)c(F)c2)c1	.	.	.	.	.
COc1ccc(C(CCN)Cc2ccccc2)cc1 (stereo not given)	.	21µM	29µM	.	-51
COc1ccc(OC)c(S(=O)(=O)N2CCCC2C(=O)N2CCc3ccccc3C2)c1 (stereo not given)	.	23µM	15µM	.	.
COc1ccc(S(=O)(=O)N2CCN(Cc3ccccc3)CC2)cc1OC	.	?	.	.	.
Cc1ccc(-n2c(SCC(=O)NC3CCS(=O)(=O)C3)nc3ccccc3c2=O)cc1C (stereo not given)	.	?	?	.	.
COc1ccc(S(=O)(=O)N(C)CC(=O)Nc2cccc(C(C)=O)c2)cc1Cl	.	13µM	13µM	.	.
COc1ccc(C2=NS(=O)(=O)N(C)C(C(=O)NC3CCCCC3)=C2)cc1	.	6.5µM	.	.	.
Clc1cccc(CNc2nnnn2-c2ccccc2)c1	.	16µM	?	.	.
Cc1nc2ccc(C(=O)N3c4ccccc4CC3C)cc2s1 (stereo not given)	18µM	?	23µM	?	.
CCCN1CCC(=O)N([C@H](CSc2ccc(OC)cc2)Cc2ccccc2)CC1	.	18µM	?	.	.
CCCN1CCN(CCCNC(=O)CCNC(=O)Cn2ccc3ccccc3c2=O)CC1	.	.	.	.	.
CC(C)C[C@H]1CN([C@@H](CC(C)C)CN2CCCC2CN2C(=S)NC[C@@H]2Cc2ccc(O)cc2)C(=S)N1CCc1ccccc1 (stereo not given in full)	?	?	?	.	.
CCOc1cc(/C=N/NC(=O)N/N=C/c2ccc(O)c(OCC)c2)ccc1O	2.6µM	2.9µM	2.6µM	1.8µM	?
SMILES	HT1080 IDH1KD tx	TDP1 cell noCPT	DT40 TDP1 CPT	HT1080NT lethal	IL-1B inflam inh
CC(C)N=c1scc(-c2cccs2)n1/N=C/c1ccc(O)c(O)c1O	16µM	13µM	13µM	?	-83
COc1ccccc1NC(=S)c1ccccc1	.	.	.	.	.
CC(OC(=O)c1ccccc1)C(=O)NCCC1=CCCCC1 (stereo not given)	.	.	.	.	.
Cc1ccc(C(=O)NNC(=O)C2CCN(c3ncccn3)CC2)cc1	.	.	.	.	.
Cc1ccc(Sc2cnc(N)nc2C)cc1	.	16µM	?	.	.
COc1ccccc1C(=O)NC(=O)COC(=O)C1CC1C (stereo not given)	.	.	.	.	.

Bioassay records: PubChem, National Center for Advancing Translational Sciences (NCATS)
